The supplement of paper PMC8975748
Structures can show the parent of a compound that is named as a salt.

tested on: Saccharomyces cerevisiae BY4741 SeMeCo community; experiment: z-score of subpopulation abundance vs DMSO median, subpopulation auxotrophic for LM; higher = larger share of this subpopulation than in DMSO controls; settings: 10 µM; 24 h; SM minimal medium; subpopulation (auxotrophy): LM
Experimental: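 Fluorescent four-plasmid SeMeCo (self-establishing metabolically cooperating S. cerevisiae BY4741 community; plasmids pH-mRuby2, pL-mWasabi, pU-eCFP, pM-TagRFP657) was grown 24 h in minimal SM medium with each Selleck FDA-approved drug at 10 µM in 384-well plates. Cells were fixed and imaged by high-content confocal microscopy. For each auxotrophic subpopulation (and the prototroph), a z-score gives the deviation from the DMSO vehicle-control population median.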

Compared with `C=CN1CCCC1=O.II` [Povidone iodine], `NC(=O)CN1CCCC1=O` [Piracetam] is higher in “z-score of subpopulation abundance” value: -0.46 for the first, 1.96 for the second.

First: CN(C)[C@@H]1C(=O)C(C(N)=O)=C(O)[C@@]2(O)C(=O)C3=C(O)c4c(O)cccc4[C@@](C)(O)[C@H]3[C@H](O)[C@@H]12 [Oxytetracycline Dihydrate]
Second: CN(C)[C@@H]1C(=O)C(C(N)=O)=C(O)[C@@]2(O)C(=O)C3=C(O)c4c(O)cccc4[C@@](C)(O)[C@H]3C[C@@H]12 [Tetracycline HCl]
The “z-score of subpopulation abundance” value of the first is lower: -0.49 for the first, -0.24 for the second.

Compared with `O=C(O[C@H]1C[C@H]2CC[C@@H](C1)[N+]21CCCC1)C(O)(c1ccccc1)c1ccccc1` [Trospium chloride], `C[N+]12CCC(CC1)C(OC(=O)C(O)(c1ccccc1)c1ccccc1)C2` (centres undefined) [Clidinium Bromide] is lower in “z-score of subpopulation abundance” value: -0.54 for the first, -0.72 for the second.

Compared with `COc1ccc2c(c1)[C@]13CCCC[C@@H]1[C@H](C2)N(C)CC3` [Dextromethorphan hydrobromide hydrate], `COc1ccc(C(CN(C)C)C2(O)CCCCC2)cc1` (centres undefined) [Venlafaxine HCl] is higher in “z-score of subpopulation abundance” value: -0.18 for the first, 0.27 for the second.

Going from `COc1ccc(C=O)cc1` [p-Anisaldehyde] to `COc1ccc(C(CN(C)C)C2(O)CCCCC2)cc1` (centres undefined) [Venlafaxine], the “z-score of subpopulation abundance” value falls from -0.17 to -0.51.

First: COC(=O)C1=CCCN(C)C1 [Arecoline HBr]
Second: CC[C@@H](C(N)=O)N1CCCC1=O [Levetiracetam]
The “z-score of subpopulation abundance” value of the first is higher: 0.61 for the first, -0.55 for the second.

First: Cn1cc(C2=C(c3cn(C4CCN(Cc5ccccn5)CC4)c4ccccc34)C(=O)NC2=O)c2ccccc21
Second: O=c1[nH]c2ccccc2n1CCCN1CCC(n2c(=O)[nH]c3cc(Cl)ccc32)CC1 [Domperidone]
The “z-score of subpopulation abundance” value of the first is lower: -1.68 for the first, -0.04 for the second.

Going from `CN(C)C(=O)Oc1cccc([N+](C)(C)C)c1` [Neostigmine Bromide] to `COc1ccc2c3c([nH]c2c1)C(C)=NCC3` [Harmaline], the “z-score of subpopulation abundance” value rises from 0.26 to 4.83.

First: CN1[C@@H]2C[C@@H](OC(=O)[C@H](CO)c3ccccc3)C[C@H]1[C@@H]1O[C@@H]12 [Scopolamine HBr trihydrate]
Second: CC[C@H]1CN2CC[C@]3(C(=O)Nc4ccccc43)[C@@H]2C[C@@H]1/C(=C\OC)C(=O)OC [Rhynchophylline]
The “z-score of subpopulation abundance” value of the first is lower: -0.12 for the first, -0.11 for the second.

Going from `CCOC(=O)Nc1ccc(NCc2ccc(F)cc2)cc1N` [Retigabine] to `COc1ccc2[nH]cc(CCN)c2c1` [5-Methoxytryptamine], the “z-score of subpopulation abundance” value rises from -0.12 to 0.28.

Compared with `CC(=O)OCC1=C(C(=O)O)N2C(=O)C(N)C2SC1` (centres undefined) [7-Aminocephalosporanic acid], `CN1c2ccccc2C(NCCCCCCC(=O)O)c2ccc(Cl)cc2S1(=O)=O` (centres undefined) [Tianeptine sodium] is higher in “z-score of subpopulation abundance” value: -0.28 for the first, -0.12 for the second.

First: CN(C)[C@@H]1C(=O)C(C(N)=O)=C(O)[C@@]2(O)C(=O)C3=C(O)c4c(O)ccc(Cl)c4[C@@](C)(O)[C@H]3C[C@@H]12 [Chlortetracycline HCl]
Second: C=C(C)[C@H]1Cc2c(ccc3c2O[C@@H]2COc4cc(OC)c(OC)cc4[C@@H]2C3=O)O1 [Rotenone (Barbasco)]
The “z-score of subpopulation abundance” value of the first is lower: -0.46 for the first, -0.22 for the second.

Compared with `CCCCCCCCCCCCCCCC[n+]1ccccc1` [Cetylpyridinium Chloride], `Oc1cccc2cccnc12` [8-Hydroxyquinoline] is lower in “z-score of subpopulation abundance” value: 0.44 for the first, -0.41 for the second.

Going from `CN[C@@H]1[C@@H](O)[C@@H](O[C@@H]2[C@@H](O)[C@H](O[C@H]3O[C@H](CN)CC[C@H]3N)[C@@H](N)C[C@H]2N)OC[C@]1(C)O.CN[C@@H]1[C@@H](O)[C@@H](O[C@@H]2[C@@H](O)[C@H](O[C@H]3O[C@H]([C@@H](C)N)CC[C@H]3N)[C@@H](N)C[C@H]2N)OC[C@]1(C)O.CN[C@@H]1[C@@H](O)[C@@H](O[C@@H]2[C@@H](O)[C@H](O[C@H]3O[C@H]([C@@H](C)NC)CC[C@H]3N)[C@@H](N)C[C@H]2N)OC[C@]1(C)O` [Gentamicin Sulfate] to `CN[C@@H]1[C@@H](O)[C@@H](O[C@@H]2[C@@H](O)[C@H](O[C@H]3O[C@H]([C@@H](C)O)[C@@H](O)[C@H](O)[C@H]3N)[C@@H](N)C[C@H]2N)OC[C@]1(C)O` [Geneticin (G418 Sulfate)], the “z-score of subpopulation abundance” value rises from -0.12 to 0.61.

First: C[C@@H]1O[C@@H](O[C@H]2C[C@@H](O)[C@]3(CO)[C@H]4[C@H](O)C[C@]5(C)[C@@H](C6=CC(=O)OC6)CC[C@]5(O)[C@@H]4CC[C@]3(O)C2)[C@H](O)[C@H](O)[C@H]1O [Ouabain]
Second: CC(=O)O[C@H]1C[C@@H]2CC[C@@H]3[C@H](CC[C@@]4(C)[C@H]3C[C@H]([N+]3(C)CCCCC3)[C@@H]4OC(C)=O)[C@@]2(C)C[C@@H]1[N+]1(C)CCCCC1 [Pancuronium dibromide]
The “z-score of subpopulation abundance” value of the first is higher: -0.83 for the first, -1.26 for the second.

First: NCC(O)c1ccc(O)cc1 (racemic) [(+,-)-Octopamine HCl]
Second: Cc1cc(O)ccc1Cl [Chlorocresol]
The “z-score of subpopulation abundance” value of the first is higher: 0 for the first, -0.37 for the second.

Compared with `CN1C(=O)COc2c(C(=O)NC3CN4CCC3CC4)cc(Cl)cc21` (centres undefined) [Azasetron HCl], `C[C@@H]1CC[C@H]2[C@@H](C)C(=O)O[C@@H]3O[C@@]4(C)CC[C@@H]1[C@]32OO4` [Artemisinin] is lower in “z-score of subpopulation abundance” value: 1.69 for the first, -1.74 for the second.
